Molecules are shown by their SMILES.

This assay has as its target T1, Aspartate--tRNA(Asp/Asn) ligase (Mycobacterium tuberculosis (strain ATCC 25618 / H37Rv)) (UniProt P9WFW3).
T1 sequence (whole entry): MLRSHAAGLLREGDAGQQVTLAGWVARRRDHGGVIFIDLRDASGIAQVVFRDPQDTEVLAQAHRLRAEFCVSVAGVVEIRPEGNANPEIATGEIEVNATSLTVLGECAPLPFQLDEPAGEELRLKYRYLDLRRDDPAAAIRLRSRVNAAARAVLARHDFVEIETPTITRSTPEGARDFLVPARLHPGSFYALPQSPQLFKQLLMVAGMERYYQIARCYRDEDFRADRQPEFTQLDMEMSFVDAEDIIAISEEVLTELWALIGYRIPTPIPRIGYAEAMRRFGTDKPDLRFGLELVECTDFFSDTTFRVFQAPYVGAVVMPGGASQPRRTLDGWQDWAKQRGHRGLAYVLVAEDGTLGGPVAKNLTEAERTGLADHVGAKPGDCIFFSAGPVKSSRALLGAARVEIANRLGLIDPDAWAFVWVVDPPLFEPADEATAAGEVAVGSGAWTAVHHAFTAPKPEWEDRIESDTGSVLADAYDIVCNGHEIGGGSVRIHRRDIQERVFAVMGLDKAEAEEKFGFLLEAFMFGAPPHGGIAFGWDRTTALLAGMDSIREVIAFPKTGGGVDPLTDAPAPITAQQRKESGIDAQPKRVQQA
Put plainly: Assay for Asp RNA synthetase-1 from Mycobacterium tuberculosis. It is filed as functional. Also noted: scale not given: in the data most compounds retested in dose-response had high values. The note with it: 30 µM.
For `O=C(c1ccc(Cl)c(Cl)c1)N1CCCC(n2cncn2)C1` (stereo not given), the Percent Effect is -2.85%.
For `N#Cc1cc(NC(=O)C2CC=CC2)ccc1N1CCC(O)CC1`, the Percent Effect was -1.55%.
In the case of `CN(Cc1ccsc1)C(=O)Nc1cccnc1N1CCCC1`, the Percent Effect worked out at 1.88%.
With `Cn1ncc2c(=O)[nH]c(CN3CCCC3Cc3ccccc3)nc21` (stereo not given), the Percent Effect is 2.98%.
Regarding `Cc1ncc(CNC(=O)CCc2cccc(F)c2)c(C2CCCN2C)n1` (stereo not given), the Percent Effect was found to be 1.77%.
As to `CC(C)CS(=O)(=O)CC(=O)N(C)Cc1ccc(OC(F)F)cc1`, the Percent Effect is -0.457%.
Take `COCCN1CCN(Cc2cccc(C(=O)N(C)C)c2)CC1C` (stereo not given): the Percent Effect came to 1.34%.
As for `CC(=O)c1cccc(NC(=O)Cn2cc(I)cn2)c1`, the Percent Effect stood at 6.41%.
Then `COc1ccc(C(C)=O)c(OCC(=O)NC(C)c2ccc(F)cc2)c1` (stereo not given), with -4.39%.
The figure for `CCn1c(N)nc2cc(C(=O)NCCc3sccc3C)cnc21` is 2.47%; for `Cc1ncnc(NCc2cc3n(n2)CCCN(S(C)(=O)=O)C3)c1C` it is 0.518%.
With `O=C(N1CCOCC1)[C@@]12CCO[C@@H]1CCN(CC1CCCCC1)C2`, the Percent Effect is -2.47%.
The figure for `O=C(Cc1ccc2c(c1)OCCO2)N1CCCC(n2ccnc2)C1` (stereo not given) is -4.41%; for `CN1C(=O)C[C@@H]2[C@@H]1CCN2C(=O)c1ccc[nH]1` it is -4.63%; for `Cc1nc(C)n(CC2CCCN(Cc3nc(C)c(C)o3)C2)n1` (stereo not given) it is 7.92%.
As to `CCCS(=O)(=O)c1ncc(CN2CCC(CO)CC2)n1CC1CCCO1` (stereo not given), the Percent Effect was -5.1%.
For `CC(C)S(=O)(=O)NCC1CCCN(C(=O)c2ccc3c(c2)OCCO3)C1` (stereo not given), the Percent Effect is 6.79%.
For the compound `O=C(Cn1ccc2ccccc21)NCc1ccc(C(=O)O)cc1`, the Percent Effect amounted to 5.27%.
`CN1Cc2c(C(=O)Nc3cccnc3)ncn2-c2ccccc2S1(=O)=O`: the Percent Effect was -2.67%.
The figure for `CCNC(=O)N1CCC2(C1)c1ccccc1S(=O)(=O)N2CCC(C)C` (stereo not given) is -0.553%.
In the case of `Cn1ncc2c(N3CCN(C(N)=O)CC3)nc(C3CCCC3)nc21`, the Percent Effect is 1.25%.
Consider `Cc1nn(C)c(N2CCOCC2)c1CNCc1nccs1`, for which the Percent Effect is -2.7%.
Then `Cn1cc(CN2CC[C@@H]3O[C@H](C(=O)N4CCOCC4)C[C@@H]32)cn1`, with 0.521%; and `CCNc1cc2c(nn1)CCN(C(=O)c1ccnc(N(C)C)c1)C2`, with 0.611%.
Consider `Cc1nc(CCC(=O)NC2CCC2)cc(C2CCNCC2)n1`, for which the Percent Effect turned out to be 1.96%.
On to `CCOCC(O)CN1CCN(C(=O)c2ccc(OC)cc2F)CC1` (stereo not given), for which the Percent Effect was -10.1%.
As to `Cc1nsc(N2CCCN(c3nc(C4CC4)ns3)CC2)n1`, the Percent Effect was found to be 0.575%.
`COc1cc(CNC2CCCc3c2cnn3C)cc(OC)c1` (stereo not given): the Percent Effect is -0.657%.
As to `NC(=O)C1CCN(Cn2nc(-c3ccccc3)oc2=O)CC1`, the Percent Effect is 9.54%.
Consider `NC(=O)CC1CCN(C(=O)NCc2ccccc2-n2cccn2)CC1`, for which the Percent Effect is -3.48%.
As for `CN1CCC(NC(=O)NCCNc2ccccn2)CC1`, the Percent Effect was 0.524%.
As to `CSCc1cccc(S(=O)(=O)N2CCSCC2)c1`, the Percent Effect turned out to be 0.639%.
Regarding `O=C(Nc1cccc2c1CCCC2)C1CCCN1c1nccs1` (stereo not given), the Percent Effect was found to be 2.28%.
On to `Cc1cccc(CN2C[C@@H]3COC[C@]3(CNC(=O)c3ccsc3)C2)n1`, for which the Percent Effect is -2.88%.
Then `CC(=O)N1CCC(Cc2cnc(-c3c(C)n[nH]c3C)cn2)C1` (stereo not given), with -11.6%; and `CC(C)NC(=O)N1CCN(Cc2ccccn2)CC2(CC(=O)N(C)C2)C1` (stereo not given), with -0.228%; and `OC(COc1ccccc1)CN1CCc2c(ncn2C2CC2)C1` (stereo not given), with -7.92%.
Then `Cc1cc(C(F)(F)F)nn1CC(C)C(=O)Nc1ccncc1` (stereo not given), with 2.67%.
As for `Cc1nc(C)n(CC2CCCN(Cc3nnc(C(C)(C)C)o3)C2)n1` (stereo not given), the Percent Effect came to 1.32%.
For the compound `CCc1nc(C2CCCN2Cc2nccn2Cc2ccccc2)no1` (stereo not given), the Percent Effect is -2.22%.

The values above are taken from ChEMBL document CHEMBL3988442, “University of Dundee, Small-Polar-MMV Screening Library” (2021).
